This note sets out measurements from ChEMBL document CHEMBL1157539, “Thousands of chemical starting points for antimalarial lead identification” (Nature, 2010).

What all share (type): functional
Experiment [1] relates to Plasmodium falciparum. As to the kind of experiment: GSK_TCMDC: Inhibition of Plasmodium falciparum 3D7 in whole red blood cells, using parasite LDH activity as an index of growth. Test compounds present at 2uM.
For experiment [2], the system named is Plasmodium falciparum. As to the kind of experiment: GSK_TCMDC: Inhibition of Plasmodium falciparum Dd2 in whole red blood cells, using parasite LDH activity as an index of growth. Test compounds present at 2uM.
Experiment [3] deals with HepG2. As to the kind of experiment: GSK_TCMDC: Percent inhibition of human HepG2 cell line. Test compounds present at 10uM.

Consider `CCN1CCC(NCc2ccc(-c3ccc(Cl)cc3)cc2)CC1`, for which the results for the Inhibition in experiment [1], in experiment [2] and in experiment [3] were 100%, 33% and 25%, respectively.
The corresponding values for `Cc1cc(NCCC(=O)NCCOc2ccccc2)nc(NCCc2ccc(F)cc2)n1.O=C(O)C(F)(F)F` are 97%, 4% and 14%.
In the case of `CC(=O)Nc1cccc(C(=O)Nc2cccc(-c3ccc(-c4nc5cc(C(F)(F)F)ccc5[nH]4)s3)c2)c1`, the Inhibition in experiment [1] is listed as 98%; in experiment [2] it was 46%; in experiment [3] it was 80%.
As to `Cc1ccc(NC(=O)c2ccc(N3CCN(c4ccncc4)CC3)cc2)cc1F.O=C(O)C(F)(F)F`, the values for the Inhibition in experiment [1], in experiment [2] and in experiment [3] were 100%, 79% and 47%, respectively.
The like results for `COc1cccc(-c2ccc(O)c(CNCCc3cccc(F)c3)c2)n1` were, in that order, 96%, 67% and 0%.
As to `CN1c2ccccc2Sc2cc(CNCCSCCNCc3ccc4c(c3)Sc3ccccc3N4C)ccc21.Cl`, the Inhibition stood at 84% in experiment [1], 44% in experiment [2] and 58% in experiment [3].
On to `COc1cccc2cc(C(=O)N[C@@H](CC(C)C)C(=O)N[C@H](/C=N/N3C(=O)CN(Cc4ccccc4)C3=O)CCc3ccccc3)oc12`, for which the Inhibition in experiment [1] is 85%; in experiment [2], 52%; in experiment [3], 14%.
On to `O=C(O)C(F)(F)F.O=C1CCCN1CCCNCc1cccc(-c2cccc(-c3nc4cc(F)ccc4[nH]3)c2)c1`, for which the Inhibition in experiment [1] is reported as 100%; in experiment [2], 69%; in experiment [3] it was 6%.
As to `CCc1c(CCNCCCCCCNCc2ccc3c(c2CC)OCO3)ccc(OC)c1OC.Cl`, the results for the Inhibition in experiment [1], in experiment [2] and in experiment [3] were 100%, 19% and 38%, respectively.
The corresponding values for `Cn1nc(-c2ccc(NC(=O)Nc3cc(C(F)(F)F)ccc3F)c(F)c2)c2cnc(NCCCn3ccnc3)nc21.O=C(O)C(F)(F)F` are 100%, 97% and 45%.
With `O=C(NCCc1ccc(Cl)c(Cl)c1)[C@@H]1CCCN1C(=O)c1ccc(O)c(-c2cccc(C(F)(F)F)c2)c1`, the Inhibition in experiment [1] amounted to 97%; in experiment [2], 82%; in experiment [3], 0%.
The like results for `CCc1c[nH]c2c(N3CCCC3=O)cc(C(=O)N[C@@H](Cc3ccccc3)[C@H](O)CNC3CCCCC3)cc12.O=CO` were, in that order, 100%, 98% and 12%.
As to `c1ccc2sc(Sc3ncnc4sccc34)nc2c1`, the values for the Inhibition in experiment [1], in experiment [2] and in experiment [3] were 100%, 100% and 7%, respectively.
For `O=C(Cn1c(SCc2cccc(F)c2F)cc(=O)c2ccccc21)N(Cc1ccc(-c2ccc(C(F)(F)F)cc2)cc1)C1CCN(CCO)CC1`, the values for the Inhibition in experiment [1], in experiment [2] and in experiment [3] were 89%, 81% and 50%, respectively.
Regarding `Cc1ccc(/C=C/C(=O)NC2CCC(N3CCC(c4ccccc4C)CC3)CC2)cc1F` (stereo unspecified), the Inhibition worked out at 96% in experiment [1], 18% in experiment [2] and 51% in experiment [3].
As to `C#CCNCc1ccc(-c2ccc(-c3nc4cc(C(F)(F)F)ccc4[nH]3)s2)cc1.O=C(O)C(F)(F)F`, the Inhibition in experiment [1] is recorded as 98%; in experiment [2] it was 28%; in experiment [3], 37%.
As to `Cl.Oc1ccc(CCNc2nc(NCCCOc3ccccc3-c3ccc(C(F)(F)F)cc3)nc(N3CCNCC3)n2)cc1`, the Inhibition stood at 100% in experiment [1], 49% in experiment [2] and 64% in experiment [3].
For the compound `COc1ccc2c(=NN=Cc3c(OC)ccc4ccccc34)cc(C)[nH]c2c1`, the values for the Inhibition in experiment [1], in experiment [2] and in experiment [3] were 100%, 85% and 7%, respectively.
For `Cc1cc(O)nc(NC(=N)NOCCCc2ccccc2)n1`, the Inhibition in experiment [1] was determined as 100%; in experiment [2], 4%; in experiment [3], 0%.
In the case of `O=C(O)C(F)(F)F.O=C1CCCN1CCCNCc1cccc(-c2ccc(-c3nc4cc(C(F)(F)F)ccc4[nH]3)s2)c1`, the values for the Inhibition in experiment [1], in experiment [2] and in experiment [3] were 100%, 99% and 19%, respectively.
`CN1CCN(c2ccnc3ccc(NC(=O)Nc4c(Cl)cccc4Cl)cc23)CC1`: the Inhibition worked out at 96% in experiment [1], 12% in experiment [2] and 11% in experiment [3].
For `CCCCCn1c(Sc2ccc(C#N)c([N+](=O)[O-])c2)nnc1-c1cc(OC)cc(OC)c1`, the Inhibition is listed as 93% in experiment [1], 24% in experiment [2] and 17% in experiment [3].
With `O=C(O)C(F)(F)F.O=S(=O)(NCCN1CCCC1)c1ccc(-c2cccc(CNCCc3cccs3)c2)cc1`, the Inhibition in experiment [1] was 95%; in experiment [2], 30%; in experiment [3], 41%.
In the case of `CCOC(=O)C(CO)NC(=O)c1ccc([N+](=O)[O-])o1` (stereo unspecified), the Inhibition in experiment [1] came out at 96%; in experiment [2], 2%; in experiment [3], 0%.
Turning to `COc1cccc2cc(C(=O)N[C@@H](CC(C)C)C(=O)N[C@H](/C=N/NC(=O)Cc3cccnc3)CCc3ccccc3)oc12`, the Inhibition in experiment [1] turned out to be 82%; in experiment [2], 54%; in experiment [3] it was 6%.
As to `O=C(NCCCN1CCCCC1)c1cccc(Nc2nccc(Nc3ccc(Oc4ccccc4)cc3)n2)c1`, the Inhibition in experiment [1] is 96%; in experiment [2] it was 12%; in experiment [3], 47%.
Consider `CCc1nc2c(cnn2CC)c(NC2CCOCC2)c1CNC(=O)c1ccoc1C`, for which the Inhibition is on record as 97% in experiment [1], 87% in experiment [2] and 6% in experiment [3].
